Source: PubChem BioAssay (NCATS)
Records with an inconclusive call do not appear. Entries that show only a call come without a potency. Calls of active or inactive are those of the source. Unless noted, calls follow the shape of the dose curve; as a rule, active = well fitted curve in the direction sought with a large enough effect; inconclusive = small, poorly fitted or top-dose-only effect, or another doubt; inactive = no such curve, though single readings can be large; an effect the other way counts as inactive or inconclusive.

What was measured:
[1] = biological target: Aldehyde dehydrogenase, mitochondrial (Homo sapiens) (UniProt P05091); assay: qHTS for Inhibitors of the Aldehyde Dehydrogenase Family (ALDH2) Confirmatory screens (AID 2061303; active = well fitted inhibition curve with a large enough effect; title and protocol of this record describe different tests; also: nearly all actives have a fitted effect of over 45% in size)
[2] = qHTS for Inhibitors of the Aldehyde Dehydrogenase Family (ALDH1A2, ALDH1A3, ALDH2, ALDH3A1) (AID 2061307); also: nearly all actives have a fitted effect of over 50% in size; as to potency: test system not described further here; potency is read from the fitted curve at half-maximal effect
[3] = biological target: Retinaldehyde dehydrogenase 3 (Homo sapiens) (UniProt P47895); assay: qHTS for Inhibitors of the Aldehyde Dehydrogenase Family (ALDH1A3) Confirmatory screens (AID 2061311); also: nearly all actives have a fitted effect of over 60% in size; also: potency is read from the fitted curve at half-maximal effect
[4] = biological target: Retinaldehyde dehydrogenase 3 (Homo sapiens) (UniProt P47895); assay: qHTS for Inhibitors of the Aldehyde Dehydrogenase Family (ALDH1A3) Validation screen (AID 2061312); also: potency is read from the fitted curve at half-maximal effect; nearly all actives have a fitted effect of over 45% in size
[5] = biological target: Retinal dehydrogenase 2 (Homo sapiens) (UniProt O94788); assay: qHTS for Inhibitors of the Aldehyde Dehydrogenase Family (ALDH1A2) Confirmation screens (AID 2061314); also: nearly all actives have a fitted effect of over 65% in size
[6] = biological target: Retinaldehyde dehydrogenase 3 (Homo sapiens) (UniProt P47895); assay: qHTS for Inhibitors of the Aldehyde Dehydrogenase Family (ALDH1A3) Primary screen (AID 2061315)
[7] = biological target: Aldehyde dehydrogenase 1A1 (Homo sapiens) (UniProt P00352); assay: qHTS for Inhibitors of the Aldehyde Dehydrogenase Family (ALDH1A1) Confirmatory screens (AID 2061316); also: nearly all actives have a fitted effect of over 65% in size; also: potency is read from the fitted curve at half-maximal effect
[8] = biological target: Aldehyde dehydrogenase, mitochondrial (Homo sapiens) (UniProt P05091); assay: qHTS for Inhibitors of the Aldehyde Dehydrogenase Family (ALDH2) Primary screen (AID 2061308); also: nearly all actives have a fitted effect of over 55% in size
[9] = BET inhibitor-based combinations targeting novel dependencies in MECOM-rearranged (r) AML: SET-2 cell line (AID 2202231); conditions: SET-2 AML cells viability, CellTiter-Glo luminescence, 48 h; viability: hits give low values, series mostly up to about 46 µM; also: nearly all actives have a fitted effect of over 35% in size
Summary of the method: (§1)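 Cells were plated at 500 per well and exposed to an 11-point dose series of each drug for 48 hr. Viability was measured by CellTiter-Glo luminescence, normalized to DMSO and empty-well controls, and summarized as AUC and per-cell-line Z-AUC.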

[10] = BET inhibitor-based combinations targeting novel dependencies in MECOM-rearranged (r) AML: OCI-AML3 cell line (AID 2202232); conditions: Potency: OCI-AML3 viability; also: series mostly up to about 46 µM; nearly all actives have a fitted effect of over 35% in size
Summary of the method: as §1

[11] = BET inhibitor-based combinations targeting novel dependencies in MECOM-rearranged (r) AML: MV-4-11 cell line (AID 2202233); also: potency is read from the fitted curve at half-maximal effect; nearly all actives have a fitted effect of over 45% in size
Summary of the method: (§2)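 Activity is given as area under the curve and as Z-AUC, mean-centred within each cell line. It comes from 11-point dose curves normalized to DMSO and empty wells. CellTiter-Glo luminescence was read after 48 hr drug exposure of 500 cells/well.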

[12] = BET inhibitor-based combinations targeting novel dependencies in MECOM-rearranged (r) AML: HNT-34 cell line (AID 2202234); also: nearly all actives have a fitted effect of over 35% in size
Summary of the method: as §2

[13] = BET inhibitor-based combinations targeting novel dependencies in MECOM-rearranged (r) AML: UCSD-AML1 cell line (AID 2202235); also: series mostly up to about 46 µM; nearly all actives have a fitted effect of over 40% in size
Summary of the method: as §2

[14] = BET inhibitor-based combinations targeting novel dependencies in MECOM-rearranged (r) AML: AML-191 cell line (AID 2202236; also: nearly all actives have a fitted effect of over 35% in size)
Summary of the method: as §1

## Cc1cc(F)ccc1[C@H]1C[C@@H](N2CCN3C(=O)CC[C@H]3C2)CCN1C(=O)N(C)[C@H](C)c1cc(C(F)(F)F)cc(C(F)(F)F)c1
[1]
  Potency: inactive
[2]
  Potency: inactive
[3]
  Potency: inactive
[4]
  Potency: 7.94 µM (active)
[5]
  Potency: inactive
[6]
  Potency: inactive
[7]
  Potency: inactive

## COc1ccc(-n2cnc3cc(C(=O)N4CCCCC4)ccc32)cc1
[1]
  Potency: inactive
[2]
  Potency: inactive
[8]
  Potency: inactive
[6]
  Potency: inactive
[7]
  Potency: inactive
[9]
  viability: 112% (inactive)
[10]
  Potency: inactive
[11]
  Potency: 18.6 µM (active)
[12]
  Potency: inactive
[13]
  Potency: inactive
[14]
  Potency: inactive

## O=S(=O)(NCCCCCCNS(=O)(=O)c1c(F)cccc1F)c1ccc2c(c1)OCCO2
[1]
  Potency: inactive
[2]
  Potency: 5.01 µM (active)
[8]
  Potency: inactive
[6]
  Potency: inactive
[7]
  Potency: 8.96 µM (active)

## O=c1cc(-c2ccccn2)oc2c(Nc3ccccc3)nccc12
[1]
  Potency: inactive
[2]
  Potency: inactive
[3]
  Potency: 20 µM (active)

## CC(C)(C)OC(=O)N1CCN(c2ccc(NCc3ccc(-c4ccc(C(C)(C)C)cc4)o3)cc2)CC1
[1]
  Potency: inactive
[2]
  Potency: inactive
[8]
  Potency: inactive
[7]
  Potency: 10.1 µM (active)
